Compound activity as filed in PubChem BioAssay.
mcGAS lum – blocks mouse cGAS activity; recombinant cGAS, Kinase-Glo ATP depletion luminescence; actives 0.15% (n = 160,000); Q8C6L5; inhibition, % at 12.5 µM; AID 1259399;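 further: 0% = negative control wells and 100% = reference inhibitor with no enzyme activity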
hcGAS inh – human cGAS inhibition. inhibition, % at 12.5 µM. actives 0.081% (n = 290,000). recombinant h-cGAS, ATP depletion, Kinase-Glo luminescence. AID 1259398;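 further: 0% = vehicle reaction and 100% = reaction without DNA for no activity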
Target sequence (Q8N884 whole entry, looked up): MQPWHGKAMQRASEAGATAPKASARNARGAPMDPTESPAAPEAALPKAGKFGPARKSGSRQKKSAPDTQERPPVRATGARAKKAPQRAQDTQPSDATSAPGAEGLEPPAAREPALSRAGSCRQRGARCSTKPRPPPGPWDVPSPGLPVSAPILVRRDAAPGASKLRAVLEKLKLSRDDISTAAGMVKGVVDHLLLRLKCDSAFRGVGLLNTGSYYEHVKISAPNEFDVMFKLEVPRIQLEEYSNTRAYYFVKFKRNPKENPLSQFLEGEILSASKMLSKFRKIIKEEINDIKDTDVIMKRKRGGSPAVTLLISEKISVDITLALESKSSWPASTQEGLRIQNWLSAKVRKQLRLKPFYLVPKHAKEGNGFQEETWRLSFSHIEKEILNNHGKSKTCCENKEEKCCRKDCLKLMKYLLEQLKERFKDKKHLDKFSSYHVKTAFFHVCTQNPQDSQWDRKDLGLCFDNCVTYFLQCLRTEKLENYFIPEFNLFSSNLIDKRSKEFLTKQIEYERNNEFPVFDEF
NPYLR7 ag – activates Aedes aegypti NPYLR7 receptor; HEK293T NPYLR7/Galpha15, GCaMP6s calcium fluorescence; activation, % at 10 µM; actives 0.15% (n = 270,000); AID 1259423; in the data active means activation above about 40%;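 further: 0% = vehicle and 100% = reference agonist at the receptor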
* hit, by the source's call; / = no result given; ! = a repeat was not active. A selection: hits, their analogues and other compounds. The true share with any hit is near 0.28%. Unless noted, no stated cut-off is given here; in the data, active means inhibition above about 40%; inactive means the rest.

SMILES	mcGAS lum	hcGAS inh	NPYLR7 ag
CC(=O)N1CCc2c(sc(NC(=O)c3ccccc3)c2-c2nc3ccccc3s2)C1	/	-2	3
O=C1CCCC2Nc3ncnc(Cl)c3OC12 (stereo unspecified)	/	6	77*
CCOc1cc(C=C(C#N)C(=O)OC(C)C)cc(Cl)c1O	/	-7	14
COc1ccc(-c2cccc(-c3ccc(NC(=O)c4c(F)cccc4F)cc3)n2)cc1	-4	-2	1
COc1ccc(CCN2C3CCC2CC(NC(=O)C24CC[C@@](C)(C(=O)O2)C4(C)C)C3)cc1OC (stereo partly specified)	-3	-3	4
CCOc1cc(-c2nn(CN3CCOCC3)c(=S)o2)cc(OCC)c1OCC	/	4	3
CCOc1cc(C=CC(=O)c2ccc3c(c2)OCCO3)cc(Br)c1OCC	-7	-8	3
OC=c1ccc2cccc3nc(C(F)(F)F)nc1c23	/	4	77*
O=C1c2cccc3c([N+](=O)[O-])ccc(c23)C(=O)N1c1ccc([N+](=O)[O-])cc1	-7	-7	0
O=C(/C=C/c1cccc(Br)c1)Nn1cnnc1	/	5	-8
CC(=O)O[C@@H]1CC[C@@]2(C)C(CC[C@]3(C)C2CC=C2C4CC(C)(C)CC[C@]4(C(=O)O)CC[C@]23C)C1(C)C (stereo partly specified)	-4	-5	/
COc1ncc(CN2CCCC(CCc3ccccc3C(F)(F)F)C2)cn1 (stereo unspecified)	/	-3	6
Cc1ccc(C2CC(c3ccc(C)c(C)c3)=Nc3nnnn32)cc1 (stereo unspecified)	/	-11	8
O=c1cc(-c2cc(O)c(O)c(O)c2)oc2cc(O)cc(O)c12	/	22	22
CN1C=CC(=C/C=C2/C=Nc3ccccc32)C=C1	-2	1	54*
CC(C)Oc1nc(-c2ccco2)n(-c2ccc(N)cc2)n1	/	-5	-1
O=C(c1ccc(CSc2nc3ccccc3s2)cc1)N1C2CCC1CC(Oc1cccc(C(F)(F)F)c1)C2 (stereo unspecified)	-8	-18	7
CC(N)=C(C#N)C(=O)Cn1cc(C(F)(F)F)cc(Cl)c1=O	/	-4	14
NC(=NCCC[C@H](N)C(=O)O)NO	58*	-3	0
N#Cc1ccc(NC(=O)/C=C/c2cnn(-c3ccccc3)n2)cc1	-15	-11	9
CC(C)(C)n1nc2c(c1NC(=O)c1ccc(S(=O)(=O)N3CCOCC3)cc1)CSC2	-8	-3	0
CCCN(Cc1ccsc1)CC(O)COc1ccccc1 (stereo unspecified)	41*	-4	27
O=C(CSc1nc2ccccc2n1Cc1ccccc1)N/N=C\c1ccccn1	-2	1	-8
CCc1nc2ccc(C(=O)NCCc3c[nH]c4ccccc34)cn2c1N(C)CCN1CCOCC1	-2	-6	16
Cn1ncc2c(N3CCCCC3)nc(N(CCO)Cc3ccccc3)nc21	-8	-6	1
SMILES	mcGAS lum	hcGAS inh	NPYLR7 ag
O=c1oc2c(-c3ccc(Br)cc3)cc(O)cc2s1	-6	-5	0
O=C1COc2ccc(CC(=O)N3CCC4(CCCO4)CC3)cc2N1	-8	-3	5
Cc1ccc(N2C(=O)NC(=O)/C(=C\c3cccs3)C2=O)cc1	-7	-4	65*
Cc1c(C#N)sc(NC(=O)CCl)c1C#N	45*	7	2
COc1cc(OC)c(C2=NOC3(CC(=O)N(c4cccc(Cl)c4)C3=O)C2)cc1OC (stereo unspecified)	/	-7	83*
CCCCCn1c(=O)c2c(nc3n2CCN3c2cc(C)cc(C)c2)n(C)c1=O	/	-2	140*
O=C(CNCc1ccco1)N1CC(=O)N(c2cccc(Cl)c2)C1	/	-1	25
COc1cc(C=C2Oc3cc(O)ccc3C2=O)cc(OC)c1OC	/	-8	83*
COc1ccc(Cl)cc1Nc1nnc(-c2cc3c(ccc4ccccc43)oc2=O)s1	-5	-6	59*
Cc1ccc(S(=O)(=O)Nc2cccc([N+](=O)[O-])c2)cc1C	-7	-3	6
O=C(O[C@@H]1Cc2c(O)cc(O)cc2O[C@@H]1c1ccc(O)c(O)c1)c1cc(O)c(O)c(O)c1	/	49*	-5
O=C1/C(=C/c2cccc(Cl)c2)Oc2c1ccc(O)c2CN1CCN(CCO)CC1	12	15	50*
CC1=NN(c2ccc(Cl)c(C(=O)O)c2)C(=O)/C1=C\c1ccc(Br)c([N+](=O)[O-])c1	50*	7	4
CN(CC(=O)NCCc1ccccc1F)C(=O)c1ccc(Br)s1	/	-6	12
CC(=O)c1c(C)[nH]c(C(=O)OCc2nc3sc4c(c3c(=O)[nH]2)CCC(C)C4)c1C (stereo unspecified)	-10	-6	4
C=CCn1c(C2CC2)nn(CN2CCc3cc(OCC)c(OCC)cc3C2)c1=S	-6	-5	8
Cc1cccc(-c2ccc(C(=O)NC(C)COCC(F)(F)F)c(=O)[nH]2)c1 (stereo unspecified)	/	-4	9
Oc1cc(O)c2c(c1)O[C@H](c1ccc(O)c(O)c1)[C@H](O)C2	/	19	-19
N#CC(=Cc1ccc(OC(F)F)cc1)C(=O)O	49*	-2	0
COc1cccc(-c2nc3ccc(Cl)cn3c2NCc2ccccc2)c1	-4	-2	-5
N=C1/C(=C/c2cccs2)C(=O)N=C2SC(Cc3ccccc3)=NN12	/	3	0
O=C(C1CCCN(c2nc3nonc3nc2N2CCCCCC2)C1)N1CCOCC1 (stereo unspecified)	/	6	7
CCN1CC=C2C(C#N)C(=N)C(C#N)(C#N)C(c3cccs3)C2C1 (stereo unspecified)	-2	0	50*
CCOc1ccc(/C=C2N=C(/C=C/c3ccccc3)OC/2=O)cc1	/	-4	66*
CCc1nnc(NC(=O)c2cc(C)no2)s1	46*	16	12
SMILES	mcGAS lum	hcGAS inh	NPYLR7 ag
CC(C)C(C(=O)O)n1c(O)c(C2=c3cc(Br)ccc3=NC2=O)sc1=S (stereo unspecified)	-1	-1	-1
CCCCCn1c(=O)c2c(nc3n2CCN3c2ccccc2)n(C)c1=O	/	-5	4
Nc1nc(Cl)nc2c1ncn2[C@@H]1O[C@H](CO)[C@H](O)C1O (stereo partly specified)	-3	-2	97*
O=c1[nH]c2ccc(Cl)cc2o1	/	-4	7
CC(=O)N1CCN(CC(=O)N2N=C(c3ccccc3F)CC2c2ccc(Cl)cc2)CC1 (stereo unspecified)	-4	-4	4
Cc1ccc(NC(=O)Cn2c(O)c(N=Nc3ccccc3[N+](=O)[O-])c3ccccc32)cc1	-4	-2	19
COC(=O)c1cc2c(=O)n(C3CCCC3)ccc2nc1C	-5	-6	-10
COc1ccc(C2c3sc(=O)[nH]c3SC3C(=O)NC(=O)C32)cc1 (stereo unspecified)	/	-9	6
N#Cc1ccc([N+](=O)[O-])c(O)c1	/	3	-7
O=C(NCc1cccnc1)C1COC2(CCCCC2)N1C(=O)c1ccco1 (stereo unspecified)	-6	-3	-2
O=C(O[C@@H]1Cc2c(O)cc(O)cc2O[C@@H]1c1cc(O)c(O)c(O)c1-c1c([C@H]2Oc3cc(O)cc(O)c3C[C@H]2O)cc(O)c(O)c1O)c1cc(O)c(O)c(O)c1	37	54*	-6
CCCC[n+]1c(C)cc(C=C2Sc3ccccc3N2CC)cc1C	/	2	258*
COc1ccc(N=C(N)N)cc1	/	-7	5
O=C(c1ccc(=O)[nH]n1)N1CCN(C(=O)C2COc3ccccc3O2)CC1 (stereo unspecified)	/	-5	2
COc1cc(C=C(C#N)S(=O)(=O)c2ccc(Cl)cc2)cc(Cl)c1O	/	-1	118*
O=C(CCl)c1ccc(NC(=O)c2ccco2)cc1	78*	-6	10
CCC1(O)CC(OC2CC(N(C)C)C(OC3CC(O)C(OC4CCC(=O)C(C)O4)C(C)O3)C(C)O2)c2c(cc3c(c2O)C(=O)c2c(O)cccc2C3=O)C1C(=O)OC (stereo unspecified)	/	79*	-10
